Experimental data published in PubChem BioAssay.
Active and inactive are the calls of the source.

Experiments:
[1] = compounds binding Alexa647 anti-His antibody – biochemical, small-molecule microarray, 635 nm fluorescence, artefact control for SMM control protein annotation, primary screen (AID 1128); details: higher = more signal;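 note: score merges feature fluorescence with signal-to-noise for each printed compound spot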
[2] = test system: Human papillomavirus type 1a E7 protein (residues 1-88); test: HPV1a E7 small-molecule binders, primary screen, biochemical, small-molecule microarray, residues 1-88, 635 nm (AID 1129); details: small-molecule microarray binding, fluorescence 635 nm; higher = more signal
[3] = molecular target: Focal adhesion kinase 1 (Homo sapiens) (UniProt Q05397); test: PTK2 protein binding on printed compound slides – biochemical, small-molecule microarray, 635/667 nm fluorescence, BSA, DTT, primary screen (AID 1130); details: 635 nm fluorescence, higher = more signal;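 note: composite of spot emission at 667 nm and signal to noise over triplicate slides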
Chain of Focal adhesion kinase 1 (Homo sapiens) (Q05397 whole entry, looked up): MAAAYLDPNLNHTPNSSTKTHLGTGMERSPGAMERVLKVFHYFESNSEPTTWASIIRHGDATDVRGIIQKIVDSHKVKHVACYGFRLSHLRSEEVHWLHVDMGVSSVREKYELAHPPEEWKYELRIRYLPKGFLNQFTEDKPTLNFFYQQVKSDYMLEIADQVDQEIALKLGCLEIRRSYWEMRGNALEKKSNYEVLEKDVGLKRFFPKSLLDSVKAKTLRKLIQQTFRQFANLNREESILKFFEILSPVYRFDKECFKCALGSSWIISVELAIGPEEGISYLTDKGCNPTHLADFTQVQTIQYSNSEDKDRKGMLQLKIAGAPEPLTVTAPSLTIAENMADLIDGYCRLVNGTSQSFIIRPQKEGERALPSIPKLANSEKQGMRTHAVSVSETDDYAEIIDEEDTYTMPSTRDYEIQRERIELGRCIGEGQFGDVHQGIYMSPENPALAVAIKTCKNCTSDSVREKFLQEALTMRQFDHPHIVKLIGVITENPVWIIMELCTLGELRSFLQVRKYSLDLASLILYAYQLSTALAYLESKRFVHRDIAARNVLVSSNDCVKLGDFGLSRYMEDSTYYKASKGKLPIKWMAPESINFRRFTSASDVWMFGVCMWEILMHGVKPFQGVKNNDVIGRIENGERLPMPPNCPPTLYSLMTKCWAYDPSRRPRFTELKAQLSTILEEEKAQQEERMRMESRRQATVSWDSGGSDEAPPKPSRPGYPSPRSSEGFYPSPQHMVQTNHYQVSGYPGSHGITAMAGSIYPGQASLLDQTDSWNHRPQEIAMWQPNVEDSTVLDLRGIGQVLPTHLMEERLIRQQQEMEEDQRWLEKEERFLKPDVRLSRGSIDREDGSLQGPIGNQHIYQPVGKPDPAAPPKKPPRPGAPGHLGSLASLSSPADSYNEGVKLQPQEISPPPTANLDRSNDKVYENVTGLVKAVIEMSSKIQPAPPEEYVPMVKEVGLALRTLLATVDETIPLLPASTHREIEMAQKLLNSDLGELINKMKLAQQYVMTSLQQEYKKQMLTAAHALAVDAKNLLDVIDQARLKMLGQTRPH

[4] = test system: Fibrinogen (Alexa647-labelled); test: Alexa647-fibrinogen binding to printed small molecules – biochemical, small-molecule microarray, 635/667 nm fluorescence, artefact control for SMM control-protein annotation, profiling panel (AID 1131); details: fibrinogen-A647 binding fluorescence, higher = more signal;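 note: z-score merges 667 nm fluorescence with per-spot signal-to-noise over triplicate slides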
[5] = molecular target: Follistatin (Homo sapiens) (UniProt P19883); test: FST protein binding to printed compounds – biochemical, small-molecule microarray, 635/667 nm fluorescence, primary screen (AID 1132); details: 635 nm fluorescence, higher = more signal
Chain of Follistatin (Homo sapiens) (P19883 whole entry, looked up): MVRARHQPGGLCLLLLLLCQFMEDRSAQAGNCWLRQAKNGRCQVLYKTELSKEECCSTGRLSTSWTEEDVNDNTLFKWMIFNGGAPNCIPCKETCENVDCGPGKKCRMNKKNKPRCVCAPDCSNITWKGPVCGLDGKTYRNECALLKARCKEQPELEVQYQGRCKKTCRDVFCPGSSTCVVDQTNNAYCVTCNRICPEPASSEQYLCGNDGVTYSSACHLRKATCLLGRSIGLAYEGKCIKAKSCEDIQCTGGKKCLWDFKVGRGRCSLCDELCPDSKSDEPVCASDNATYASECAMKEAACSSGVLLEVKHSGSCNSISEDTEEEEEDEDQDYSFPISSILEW

[6] = molecular target: Fibroblast growth factor 2 (Homo sapiens) (UniProt P09038); test: basic fibroblast growth factor binding to printed compounds – biochemical, small-molecule microarray, 635/667 nm fluorescence, primary screen (AID 1133); details: FGF2, fluorescence 635/667, higher = more signal
Chain of Fibroblast growth factor 2 (Homo sapiens) (P09038 whole entry, looked up): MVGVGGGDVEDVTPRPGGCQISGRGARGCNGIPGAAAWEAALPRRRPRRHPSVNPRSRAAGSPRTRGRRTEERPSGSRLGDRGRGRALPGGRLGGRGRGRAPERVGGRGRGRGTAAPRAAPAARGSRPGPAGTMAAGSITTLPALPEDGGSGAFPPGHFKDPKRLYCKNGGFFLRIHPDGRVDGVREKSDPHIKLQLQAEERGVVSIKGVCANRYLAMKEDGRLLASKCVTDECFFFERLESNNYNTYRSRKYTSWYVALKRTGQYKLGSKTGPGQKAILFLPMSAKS

[7] = JC-1 mitochondrial potential readout, lung cancer cells – cell-based, A549, JC-1 fluorescence, basal, 24 h, 100 nL, profiling panel (AID 1138); details: higher = more signal;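 note: A549 lung adenocarcinoma cells under basal conditions with no added stimulus; test concentration not given here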
Lefty1 = Lefty1 protein binding to printed compounds – biochemical, small-molecule microarray, 635/667 nm fluorescence, primary screen (AID 1139); details: fluorescence 635/667, higher = more signal
[8] = test system: wheat germ agglutinin (Triticum aestivum), Alexa647-labelled; test: Alexa647-WGA lectin binding to printed small molecules – biochemical, small-molecule microarray, 635/667 nm fluorescence, artefact control for SMM control-protein annotation, profiling panel (AID 1140); details: WGA-A647 binding, 635 nm fluorescence, higher = more signal;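 note: score merges 667 nm feature emission with signal to noise over triplicate slides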
[9] = molecular target: Luciferin 4-monooxygenase (Photinus pyralis) (UniProt P08659); test: inhibition of purified Photinus pyralis luciferase – biochemical, luminescence, purified enzyme, 2006 set, primary screen (AID 1141); details: purified firefly luciferase, SteadyGlo luminescence, 30 min; higher = more signal, called active from +8 up or from −8 down;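 note: cell-free assay with purified firefly luciferase at 100 ng per well in PBS; test concentration not given here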
Chain of Luciferin 4-monooxygenase (Photinus pyralis) (P08659 whole entry, looked up): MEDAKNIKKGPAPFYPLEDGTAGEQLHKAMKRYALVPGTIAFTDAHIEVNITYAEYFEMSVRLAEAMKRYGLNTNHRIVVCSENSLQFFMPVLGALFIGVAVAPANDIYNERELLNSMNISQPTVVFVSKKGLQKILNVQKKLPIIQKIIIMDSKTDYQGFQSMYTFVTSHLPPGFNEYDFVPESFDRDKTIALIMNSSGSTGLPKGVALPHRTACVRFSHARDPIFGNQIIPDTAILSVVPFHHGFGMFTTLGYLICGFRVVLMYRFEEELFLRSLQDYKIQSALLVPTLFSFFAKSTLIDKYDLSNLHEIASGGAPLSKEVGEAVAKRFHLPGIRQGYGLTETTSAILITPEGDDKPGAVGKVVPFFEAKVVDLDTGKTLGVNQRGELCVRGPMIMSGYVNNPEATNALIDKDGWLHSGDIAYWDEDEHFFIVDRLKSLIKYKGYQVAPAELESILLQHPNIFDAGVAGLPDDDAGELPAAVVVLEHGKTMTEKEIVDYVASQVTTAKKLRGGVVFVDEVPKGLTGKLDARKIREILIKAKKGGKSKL

Row | Structure (SMILES) | composite z-score [1] | composite z-score [2] | composite z-score [3] | composite z-score [4] | composite z-score [5] | composite z-score [6] | z-score [7] | composite z-score (Lefty1) | composite z-score [8] | z-score [9]
1 | COCCOC(=O)N1C(=O)[C@@]2(c3ccccc31)[C@H](C(=O)N1CCc3cc(OC)c(OC)cc3C1)[C@H]1C(=O)O[C@H](c3ccccc3)[C@H](c3ccccc3)N1[C@@H]2c1ccccc1OCCO | 1.86 | 1.18 | 0.989 | 0.938 | 1.13 | 0.349 | 0.679 | 0.762 | 1.02 | -1.69 (inactive)
2 | COc1cccc([C@@H]2[C@@H](C)CC[C@H]3C(=O)N(C)[C@@H](C(C)C)C(=O)N23)c1 | 0.381 | 0.694 | 1.24 | -0.0271 | 0.388 | 0.348 | 1.68 | 0.915 | 0.168 | -1.56 (inactive)
3 | C=CCC(OC(C)=O)[C@@H]1[C@@H](N(Cc2ccc(-c3ccccc3)cc2)C(=O)c2ccc(C)cc2)c2cc(OCCCO)ccc2N1C(=O)c1ccc(-c2ccccc2)cc1 (stereo not given in full) | -0.958 | 0.438 | 0.248 | -0.195 | 0.217 | 0.0217 | 2.98 | -0.166 | 0.258 | -1.81 (inactive)
4 | CCN1C(C)=C(C(=O)OC)[C@@H](c2ccccc2)N2C(=O)[C@@]3(C(=O)OC)O[C@@]12[C@@H]1C(=O)N(C)C(=O)[C@@H]13 | 1.65 | 0.812 | -0.23 | 0.819 | 0.968 | 0.916 | 0.842 | 0.819 | 1.12 | -0.701 (inactive)
5 | CSCC[C@@H]1NC(=O)CC=C[C@@H](C)COC(=O)[C@H](CCSC)NC(=O)CC=C[C@@H](C)COC1=O | -0.158 | -0.111 | -0.388 | 0.017 | 0.129 | 0.296 | 1.01 | 0.531 | -0.725 | -0.731 (inactive)
6 | C[N+](C)(C)CCCCNC(=O)[C@H]1C[C@H]2C(=O)NCC(=O)N2[C@H]1c1cccc(OCCO)c1 | 2.81 | 0.279 | -0.0181 | -0.0364 | 1.49 | 1.9 | -0.776 | 1.71 | 0.399 | -0.162 (inactive)
7 | CO[C@@H]1COC(=O)[C@@H]2CCCN2C(=O)CC=C[C@@H](C)[C@H](OC)COC(=O)[C@@H]2CCCN2C(=O)CC=C[C@H]1C | -0.775 | -1.7 | -0.191 | -1.15 | 1.34 | 1.58 | 1.01 | 1.31 | -0.949 | -1.44 (inactive)
8 | Cc1ccc(S(=O)(=O)N2[C@@H](c3ccccc3)C(C(=O)O)=CC[C@H]2c2ccccc2)cc1 | -0.247 | 0.699 | 0.431 | 0.175 | -0.12 | -0.158 | -1.38 | 0.0236 | 0.33 | 0.838 (inactive)
9 | CCN1C(C)=C(C(=O)OC)[C@@H](c2ccccc2)N2C(=O)[C@](O)(C(=O)OC)[C@@H](c3ccccc3)C(C(C)=O)=C12 | 0.189 | 0.0108 | -0.413 | -1.11 | 0.679 | 1.05 | -0.21 | 1.1 | -0.531 | -1.03 (inactive)
10 | C=CC(=O)O[C@@H](Cc1ccccc1)[C@H]1C2C=CCCC=C2CN1Cc1cccc(Cl)c1 (stereo not given in full) | -0.0091 | -2.16 | -0.426 | -0.327 | -0.14 | -0.344 | 1.77 | -0.697 | -0.346 | -1.52 (inactive)
11 | COCCOC(=O)N1C(=O)[C@@]2(c3cc(C#CCNC(N)=O)ccc31)[C@H](c1ccc(OCCO)cc1)N1[C@H](c3ccccc3)[C@H](c3ccccc3)OC(=O)[C@H]1[C@@H]2C(=O)N1CCCCCCC1 | -0.347 | 0.718 | 0.422 | 0.355 | 1.35 | 0.117 | -0.99 | 0.854 | 0.884 | -1.45 (inactive)
12 | COc1ccc([Si](C)(C)[C@@H]2[C@@H](CC(=O)N(CCO)Cc3ccccc3)O[C@]3(C(=O)N(Cc4cccc(N5CCC5=O)c4)c4ccccc43)[C@H]2C)cc1 | 0.863 | 1.1 | 0.545 | -0.0806 | 1.3 | 1.4 | -0.282 | 1.49 | 0.163 | 0.352 (inactive)
13 | COC(=O)Cn1c(C(=O)N2CCCC2)cc2c1C[C@H]1CN(C(=O)c3ccccc3)[C@@](Cc3ccc(OC)cc3)(C(=O)OC)[C@@H]21 | 1.9 | 1.24 | 1.67 | 0.972 | 0.43 | -0.612 | 1.31 | -0.544 | 1.18 | 1.78 (inactive)
14 | O=C(NCC(F)(F)F)[C@@H]1c2ccccc2C(=O)N(Cc2ccccc2Cl)[C@H]1c1ccc(CO)cc1 | 0.752 | -0.778 | -0.844 | -0.81 | -0.607 | -0.434 | 0.97 | -1.23 | -0.742 | -0.565 (inactive)
15 | CCOC(=O)C[C@H]1[C@H](OC(=O)c2cc3ccccc3oc2=O)[C@@H](NC(=O)c2ccc3ccccc3c2)c2cc(OCCCO)ccc2N1C(=O)c1ccc2ccccc2n1 | 0.322 | 1.04 | 0.0147 | 0.973 | 0.986 | 0.927 | 1.33 | 0.488 | 1.05 | -0.233 (inactive)
16 | CN1C(=O)C2C=CC(C(O)C3CC=CCC3)N(Nc3ccccc3)C2C1=O (stereo not given) | 0.674 | 1.14 | -0.198 | 0.678 | 1.28 | 0.769 | 0.883 | 1.29 | 1.24 | 0.864 (inactive)
17 | C=CCc1cccc([C@@H]2[C@@H](C)CC[C@H]3C(=O)N4[C@H](c5cccc(CC=C)c5)[C@@H](C)CC[C@H]4C(=O)N23)c1 | 0.22 | 1.09 | 0.19 | 0.991 | 1.28 | 0.704 | 3.36 | 0.644 | 0.846 | -0.744 (inactive)
